# Experimental data reported in PubChem BioAssay AID1259343 (VanderVen Lab, College of Veterinary Medicine, Cornell …, 2017).
# Hit rate of the full screen: of about 6,200 compounds, about 2,900 (47%) were called active. Cut-off read from the data, not from the text of the source: active = inhibition above about 50%; inactive = the rest. The set was probably picked from earlier hits. The list shows a part of the results.
# Experiment: Mycobacterium tuberculosis growth inhibition, primary screen (AID 1259343)
# Conditions: inhibition: at 10 µM, stronger effect = higher value; outcome: 10 uM
row,SMILES,inhibition
1,Fc1cccc(-n2[nH]nnc2=S)c1,90.8% (active)
2,O=c1[nH]nc2nc(N3CCCCC3)nc(N3CCCCC3)n12,18.9% (inactive)
3,COCCCNc1nccc2[nH]c(-c3cccc(C(C)C)c3)nc12,78.4% (active)
4,Cc1cccn2c(=O)c(C=NCCO)c(NCc3ccco3)nc12,45.5% (inactive)
5,CN(Cc1cccc(-n2cccn2)c1)Cc1nc(Cc2ccccc2Cl)no1,inactive
6,CNC(=O)c1ccc(CN(C)c2ccc(C(F)(F)F)cn2)cc1,56.7% (active)
7,CCC(=O)O[C@H]1CCC2C3CCc4cc(O)ccc4C3CC[C@@]21C (some centres undefined),46.7% (inactive)
8,CCOc1ccc(OCCOCCOc2ccccc2)cc1,92.7% (active)
9,N#CC(C#N)=Cc1ccc(-c2ccc(F)cc2)o1,-20.9% (inactive)
10,Cc1ccc(/C=C/c2nc3scc(CC(C)C)c3c(=O)[nH]2)s1,-12.6% (inactive)
11,N#Cc1ccc(S(=O)(=O)N2CCN(c3ccccc3F)CC2)cc1,8.35% (inactive)
12,CC(NS(=O)(=O)c1ccc(Cl)c(C(F)(F)F)c1)C1CC2CCC1C2 (centres undefined),inactive
13,CCCCN1CCC(COC(=O)c2cc(Cl)c(N)c3c2OCCO3)CC1,98.9% (active)
14,CC1CCN(S(=O)(=O)NCc2cc(-c3ccccc3)on2)CC1,20.4% (inactive)
15,O=C(Nc1cccc(-c2cccc(Cl)c2)c1)C1CCN(C(=O)C2CC=CCC2)CC1 (centres undefined),81.6% (active)
16,OCC1(Cc2cccc(Cl)c2)CCCN(Cc2nc(-c3ccc(F)cc3)cs2)C1 (centres undefined),inactive
17,Oc1cc(-c2cccc3c2Sc2ccccc2S3)cc2c1OCCNC2,22% (inactive)
18,CC(=O)Oc1ccc2c(=O)c(-c3ccc4c(c3)OCCO4)c(C)oc2c1OC(C)=O,26.1% (inactive)
19,O=C(Oc1ccccc1C(=O)O)c1ccccc1O,inactive
20,O=C(Nc1ccc(-n2cccc2)cc1)C1=COC2=NC(=O)N(Cc3ccccc3)CCN12,84.6% (active)
21,Cc1cc(NC(=O)CN2CCN(CC3CCCO3)CC2)ccc1Cl (centres undefined),66.5% (active)
22,COc1ccc(C(CC(=O)c2cccs2)Sc2ccccc2NC(C)=O)cc1 (centres undefined),53.2% (active)

row,SMILES,inhibition
1,O=S(=O)(c1ccc(Cl)s1)N1CCN(c2ccc(F)cc2)CC1,-6.71% (inactive)
2,COc1ccc(N2COc3cc4c(cc3C2)OCO4)cc1,87.2% (active)
3,c1ccc2c(OCCCCCn3ccnc3)cccc2c1,100% (active)
4,CCNC(=S)NN=C(C)c1ccc(Cl)s1,-2.97% (inactive)
5,CCc1c(C)nc(-n2nc(C)cc2NC(=O)c2ccc(F)c(F)c2)[nH]c1=O,99.7% (active)
6,c1csc(-c2noc(CN3CCc4sccc4C3)n2)c1,46.9% (inactive)
7,COc1cccc(-c2ccc(=O)n(Cc3cccc(F)c3)n2)c1,22.1% (inactive)
8,CCCC1CC(=O)CC(=O)C1,-33.8% (inactive)
9,CC(C)(C)c1csc(NC(=O)C23CC4CC(CC(C4)C2)C3)n1,61.1% (active)
10,O=c1cc(CSc2cccc[n+]2[O-])c2c(ccc3ccccc32)o1,102% (active)
11,O=C(NC1CCCCC1)c1ccc(C(F)(F)F)nc1,57.1% (active)
12,Cc1ccc(-c2cnc(C(O)c3ccc(Cl)c(F)c3)[nH]2)cc1 (centres undefined),42.2% (inactive)
13,Cc1ncsc1C(=O)Nc1scc(C2CCCCC2)c1C(N)=O,24.3% (inactive)
14,COc1ccc(C2c3cccn3CCN2C(=O)Nc2cccs2)cc1 (centres undefined),-1.32% (inactive)
15,OC(c1ccccc1)c1ncc(-c2ccc(Oc3ccccc3)cc2)[nH]1 (centres undefined),36.3% (inactive)
16,Nc1ccccc1Sc1c[nH]c2ccccc12,46.1% (inactive)
17,Cc1ccccc1C1c2[nH]c3ccccc3c2CCN1C(=O)c1cccc(C#CC(C)(C)O)c1 (centres undefined),-3.93% (inactive)
18,Cc1ccc2c(c1)CCCN2C(=O)/C=C/c1ccco1,44.5% (inactive)
19,Cc1ccc(S(=O)(=O)c2nnc(-c3ccccc3)s2)cc1,58.3% (active)
20,O=[N+]([O-])c1ccc(C=NNc2ccc(Cl)cc2)o1,-17.5% (inactive)
21,CCN1CCc2c(sc(NC(=O)c3ccccc3)c2-c2nc3ccccc3s2)C1,100% (active)
22,CC1CCc2nc(NC(=O)CSC(=S)N3CCCCC3C)sc2C1 (centres undefined),32.5% (inactive)

row,SMILES,inhibition
1,Cc1ccc(OCCCn2cnc3ccccc32)cc1,36% (inactive)
2,Nc1nc(-c2ccccc2Cl)co1,12% (inactive)
3,N#Cc1cc2c(nc1SCC(=O)OCc1ccccc1)CCC2,41.5% (inactive)
4,Cc1cccc(-c2ccc(NC(=O)C3CCN(C(=O)c4cnsn4)CC3)cc2)c1,91.7% (active)
5,CC1=NN(c2ccc(C(=O)N(C)Cc3ccccc3O)cc2)CC1,23.1% (inactive)
6,O=C(CCNc1ccc(-c2ccccc2)cc1)N1CCn2cncc2C1,92.2% (active)
7,COc1cccc(Nc2nc(C(N)C3CCCCC3)cs2)n1 (centres undefined),86.2% (active)
8,CS(=O)(=O)c1nc(-c2ccccc2)cc(C(F)(F)F)n1,99.7% (active)
9,O=c1c(Br)cccc(Br)c1O,99.7% (active)
10,Cc1ccc(NC(=O)CN2CCc3ccccc32)cc1F,54.7% (active)
11,CS(=O)(=O)c1nnnn1-c1ccccc1Cl,95.7% (active)
12,CC(NCc1cc(=O)n2cc(Br)ccc2n1)c1cc(F)c(Cl)cc1Cl (centres undefined),27.6% (inactive)
13,COc1ccc(NC(=O)CNc2cc3c(cc2Cl)OCCCO3)cc1Cl,92.9% (active)
14,CC(C)(C)C(=O)NCCc1cn(-c2ccccc2)c2ccccc12,42.6% (inactive)
15,CN(Cc1ccccc1)c1cccc(-n2ccnc2)n1,3.53% (inactive)
16,O=C(NC1=NCCS1)c1sc2cc(F)ccc2c1Cl,5.48% (inactive)
17,CCCCS(=O)(=O)NCCOc1ccc(C)cc1,75% (active)
18,COc1cccc(C(CN2CCN(C(=O)C=C(C)C)CC2)OCc2cccc(Cl)c2)c1 (centres undefined),-4.3% (inactive)
19,CCCCCCCCNC(=O)c1ccc(Br)o1,74.9% (active)
20,CCNC(=O)Cc1csc(SCc2ccc(C)cc2)n1,72.3% (active)
